Here are results for 13 compounds from PubChem BioAssay (NCI).

About 83,000 compounds went through this panel and 20% of them were active in at least one assay; those are over-represented in the sample as a whole.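 Testing used 96-well plates and a 48-hour single-concentration exposure. Example: -40 means 40% of the starting cells died.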 A number with no mark means an inactive call. The source made the active and inactive calls. How the source made its calls: active means growth percent below 10; inactive means the rest.

Common to all, as to assay: NCI-60 one-dose screen, 48 h (100 = growth as untreated, 0 = no growth, -100 = all killed)
Common to all, as to details: 10 µM unless noted

For test [1], the system named is SK-MEL-2 melanoma.
The subject of test [2] is EKVX NSCLC.
The test system of test [3] is SN12C renal.
Test [4] deals with UO-31 renal.
In test [5] the test system is TK-10 renal.
Test [6] has as its system ACHN renal.
The subject of test [7] is CAKI-1 renal.
Test [8] relates to A498 renal.
In test [9] the test system is CCRF-CEM leukemia.
Test [10] has as its system MOLT-4 leukemia.

For the compound `CN1CCN(c2nc(-c3csc(-c4cccs4)n3)cc3ccccc23)CC1`, the growth in test [1] was 39.7%; in [2], 68.3%; in test [3], 71%; in test [4], 59.8%; in [5], 79%; in test [6], 31.4%. The growth in [7] was 39.6%; in test [8], 10.5%; in test [9], 30.7%; in test [10], 9.46% (active).
`Nc1nc(Br)nc2c1ncn2C1CC(O)C(CO)O1` (stereo not given): the growth in [1] is 102%; in test [2] it was 71%; in [3] it was 52.1%; in test [4], 34.1%; in test [5], 71.2%; in test [6] it was 29.8%. The growth was 50.9% in test [7], 89.4% in test [8], 27.4% in test [9] and 27.7% in test [10].
Turning to `CC(C)C[C@@H](NC(=O)[C@@H](Cc1ccccc1)NC(=O)c1cnccn1)B1O[C@H]2[C@H](O)[C@@H](C(=O)NCCCC[C@@H]3NC(=O)[C@@H](Cc4ccccc4)NC(=O)[C@H](CC(=O)O)NC(=O)CNC(=O)[C@H](CCCN=C(N)N)NC3=O)O[C@@H](CN)[C@H]2O1`, the growth is -38.5% (active) in test [1]; -12.6% (active) in [2]; -29.5% (active) in [3]; -16.4% (active) in [4]; -79.1% (active) in test [5]; -8.22% (active) in test [6]. For the same compound, the growth was -44.2% (active) in test [7], -94.5% (active) in test [8], 6.17% (active) in [9] and 0.435% (active) in test [10].
Consider `COc1cc2c(cc1-c1c(C)noc1C)ncc1nc(C3CC3)n([C@H](C)COC(F)F)c12`, for which the growth in [1] was 74.1%; in [2] it was 56.9%; in test [3], 71.4%; in test [4], 21.6%; in test [5], 26.5%; in test [6], 40.6%. Further, the growth is 34.1% in test [7], 0.499% (active) in test [8], 52% in test [9] and 42.2% in test [10].
For `N#CC1=C(N)Oc2c(c(N)nn2-c2ccccc2)C1c1ccc(Cl)cc1` (stereo not given), the growth was 103% in test [1]; 90.7% in test [2]; 97.8% in test [3]; 61.2% in [4]; 152% in test [5]; 93.1% in test [6]. Moreover, the growth is 86.8% in test [7], 97.8% in [8], 101% in [9] and 98.8% in test [10].
For the compound `CC1(C)c2ccccc2C(=O)C1(Br)Cc1ccccc1` (stereo not given), the growth in [1] is 103%; in test [2], 94.5%; in test [3], 95.4%; in test [4], 56.6%; in test [5] it was 105%; in [6] it was 87.7%. The growth is 50.5% in test [7], 89.7% in test [8], 26.4% in test [9] and 16.4% in [10].
On to `CCN1CCN(C(=O)[C@@]2(C)CC[C@]3(C)CC[C@]4(C)C(=CC(=O)[C@@H]5[C@@]6(C)CC[C@H](OCCC#N)C(C)(C)[C@@H]6CC[C@]54C)[C@@H]3C2)CC1`, for which the growth in test [1] was 93.5%; in test [2], 85.7%; in [3], 83.1%; in [4], 69.8%; in [5] it was 93.4%; in test [6], 98.3%. The growth was 80.2% in test [7], 101% in test [8], 63.4% in test [9] and 62.8% in test [10].
Consider `Nc1c2c(nc3ccc(Cl)cc13)CC(c1ccccc1)CC2=O` (stereo not given), for which the growth in test [1] was 59%; in [2], 40.3%; in [3] it was 61.3%; in test [4], 57.8%; in test [5], 79.6%; in [6], 47.9%. Moreover, the growth in [7] was 44.5%; in test [8], 49.3%; in test [9], 43.9%; in test [10], 51%.
For the compound `CC1(C)C=CC[C@]2(C)[C@H]3CC[C@@H]4[C@H]5[C@H](C(=O)/C=C/c6cccnc6)CC[C@]5(CO)CC[C@@]4(C)[C@]3(C)CC[C@@H]12`, the growth is -66.1% (active) in test [1]; -36.7% (active) in test [2]; -40% (active) in test [3]; -100% (active) in test [4]; -90.7% (active) in test [5]; -100% (active) in test [6]. Besides, the growth in test [7] was -75.5% (active); in [8], -78.8% (active); in test [9] it was -2.65% (active); in test [10], -30.6% (active).
As to `COC(=O)[C@]12CC[C@@H](C)[C@H](C)[C@@H]1C1=CC[C@@H]3[C@@]4(C)C[C@@H](OC(C)=O)[C@H](OC(C)=O)[C@@](C)(COC(C)=O)[C@@H]4[C@H](O)C[C@@]3(C)[C@]1(C)CC2`, the growth in test [1] was -2.42% (active); in test [2] it was 10.7%; in test [3], 11%; in test [4] it was 10.9%; in [5] it was -1.29% (active); in [6] it was 11.8%. Moreover, the growth in test [7] is 11.6%; in test [8], 5.15% (active); in [9], 12%; in test [10], 3.95% (active).
As to `O=C(NO)c1ccc(Cn2c(=O)n(-c3ccccc3)c(=O)c3ccccc32)cc1`, the growth in test [1] is 5.92% (active); in [2], 21.6%; in test [3], 44.1%; in [4], 50.5%; in test [5], 28.1%; in test [6] it was 55.7%. In addition, the growth in test [7] is 56.9%; in test [8], -10.7% (active); in [9] it was 2% (active); in test [10], -2.07% (active).
With `C[C@@H]1CCCCCCCCC[C@H](O)C(=O)C[C@@H](SC[C@@H](O)C(=O)O)C(=O)O1`, the growth in test [1] is 100%; in test [2] it was 105%; in [3], 93.6%; in test [4], 87.2%; in test [5] it was 95.2%; in test [6] it was 96.6%. Also, the growth was 102% in [7], 167% in test [8], 59.4% in test [9] and 70.2% in test [10].
For `Cc1ccnc2c(OCc3ccccc3)cccc12`, the growth in [1] was 105%; in test [2], 78.6%; in test [3] it was 88.8%; in test [4], 64.3%; in [5] it was 102%; in test [6], 89.3%. For the same compound, the growth in test [7] was 86.1%; in test [8], 90.3%; in [9], 108%; in [10] it was 98%.
